According to PubChem BioAssay:
Values without a mark were called inactive. For some assays here: Measured potencies and affinities stand elsewhere. Calls of active or inactive are those of the source. Unless noted, how the calls were made is not given here.

Experiments:
[1] = antimalarial activity against Dd2 strain (AID 2302;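 active means growth inhibition above 50% at the single 2 µM test dose, taken to imply half-maximal potency below 2 µM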;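 further: 0% = DMSO untreated growth and 100% = chloroquine plus artemisinin killed control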); conditions: P. falciparum Dd2 in RBCs, LDH growth readout, 72 h; at 2 µM; hits give high values
[2] = HepG2 cytotoxicity, primary screen, cytotoxicity control for P. falciparum antimalarial project, cell-based, ATP luminescence (AID 2303;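 active means inhibition above 50%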;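 further: 0% = DMSO wells and 100% = digitonin-killed cells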); conditions: HepG2 viability, 24-48 h, at 10 µM, hits give high values
[3] = target: L-lactate dehydrogenase (Plasmodium falciparum (isolate CDC / Honduras)) (UniProt Q27743); experiment: PfLDH activity inhibition – cell lysate, 3D7 strain, counter-screen for P. falciparum growth inhibition project (AID 2304);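 further: 0% = vehicle and 100% = reference inhibitor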; conditions: P. falciparum 3D7 crude extract, LDH APAD/NBT absorbance; at 2 µM; hits give high values
[4] = inhibition of 3D7 malaria parasite growth – strain 3D7 (AID 2306);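 further: 0% = DMSO wells and 100% = chloroquine plus artemisinin control wells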; conditions: P. falciparum 3D7 erythrocytic growth, LDH absorbance, 72 h; at 2 µM; hits give high values
[5] = target: Calcium-dependent protein kinase 1 (Plasmodium falciparum (isolate 3D7)) (UniProt P62344); experiment: PfCDPK1 kinase inhibitors, biochemical, TCAMS library (AID 1159585; cut-off not given, nearly all actives have IC50 up to about 0.98 µM;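 further: inhibitors leave more ATP so luminescence rises with inhibition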); conditions: recombinant PfCDPK1, Kinase-Glo ATP depletion luminescence
[6] = target: Plasmodium falciparum protein kinase 6 (PK6, PF3D7_1337100) (UniProt Q8IDW1); experiment: PfPK6 kinase inhibitors, biochemical, TCAMS library (AID 1159586); conditions: recombinant PfPK6, Kinase-Glo ATP depletion luminescence
[7] = target: Protein kinase 7 (PK7), Plasmodium falciparum 3D7 (PF3D7_0213400) (UniProt Q7YTF7); experiment: inhibition of Plasmodium PK7 catalytic activity – biochemical, TCAMS antimalarial set, Kinase-Glo luminescence (AID 1159587); conditions: recombinant PfPK7, Kinase-Glo ATP depletion luminescence
[8] = target: Calcium-dependent protein kinase 4 (Plasmodium falciparum (isolate 3D7)) (UniProt Q8IBS5); experiment: PfCDPK4 kinase inhibitors, biochemical, TCAMS library (AID 1159588; cut-off not given, nearly all actives have IC50 up to about 0.91 µM); conditions: recombinant PfCDPK4, Kinase-Glo ATP depletion luminescence
Sequence of Calcium-dependent protein kinase 4 (Plasmodium falciparum (isolate 3D7)) (Q8IBS5 whole entry, looked up): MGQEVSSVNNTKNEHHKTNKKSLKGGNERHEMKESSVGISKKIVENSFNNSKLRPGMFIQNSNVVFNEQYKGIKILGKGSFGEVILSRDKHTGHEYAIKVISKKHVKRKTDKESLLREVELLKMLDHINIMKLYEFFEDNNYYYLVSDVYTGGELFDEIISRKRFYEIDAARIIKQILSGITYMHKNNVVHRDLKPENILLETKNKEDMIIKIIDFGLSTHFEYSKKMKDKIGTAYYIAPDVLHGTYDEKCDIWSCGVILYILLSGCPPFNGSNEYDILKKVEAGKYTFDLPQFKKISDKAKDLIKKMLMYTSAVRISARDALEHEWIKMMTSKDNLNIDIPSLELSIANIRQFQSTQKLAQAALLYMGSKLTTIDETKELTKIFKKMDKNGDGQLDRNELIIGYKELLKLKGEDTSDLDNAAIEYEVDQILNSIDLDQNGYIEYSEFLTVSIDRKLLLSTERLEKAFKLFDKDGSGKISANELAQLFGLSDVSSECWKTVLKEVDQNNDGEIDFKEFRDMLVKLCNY

Sequence of Protein kinase 7 (PK7), Plasmodium falciparum 3D7 (PF3D7_0213400) (Q7YTF7 1-343): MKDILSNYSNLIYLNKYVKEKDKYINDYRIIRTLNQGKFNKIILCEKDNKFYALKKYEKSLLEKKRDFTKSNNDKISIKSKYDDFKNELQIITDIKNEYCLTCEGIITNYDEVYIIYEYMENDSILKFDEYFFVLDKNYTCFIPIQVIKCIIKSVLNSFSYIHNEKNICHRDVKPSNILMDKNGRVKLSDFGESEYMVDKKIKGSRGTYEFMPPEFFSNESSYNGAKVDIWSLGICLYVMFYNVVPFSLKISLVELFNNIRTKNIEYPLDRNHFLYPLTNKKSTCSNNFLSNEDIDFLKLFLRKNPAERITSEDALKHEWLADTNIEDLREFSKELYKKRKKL
Sequence of Calcium-dependent protein kinase 1 (Plasmodium falciparum (isolate 3D7)) (P62344 whole entry, looked up): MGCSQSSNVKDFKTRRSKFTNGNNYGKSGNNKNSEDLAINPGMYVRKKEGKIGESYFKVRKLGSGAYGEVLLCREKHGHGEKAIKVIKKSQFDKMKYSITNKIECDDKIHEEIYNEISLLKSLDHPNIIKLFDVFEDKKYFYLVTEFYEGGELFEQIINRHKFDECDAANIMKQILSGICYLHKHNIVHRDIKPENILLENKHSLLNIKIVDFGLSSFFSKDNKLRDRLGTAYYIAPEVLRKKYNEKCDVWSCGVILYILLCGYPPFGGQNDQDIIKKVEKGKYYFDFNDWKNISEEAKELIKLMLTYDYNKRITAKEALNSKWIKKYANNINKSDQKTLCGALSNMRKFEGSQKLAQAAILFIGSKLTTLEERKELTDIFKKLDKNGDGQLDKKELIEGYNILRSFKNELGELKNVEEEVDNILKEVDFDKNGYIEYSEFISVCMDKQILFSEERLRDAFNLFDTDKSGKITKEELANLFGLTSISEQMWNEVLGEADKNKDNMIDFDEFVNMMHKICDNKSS
Sequence of Plasmodium falciparum protein kinase 6 (PK6, PF3D7_1337100) (Q8IDW1 1-305): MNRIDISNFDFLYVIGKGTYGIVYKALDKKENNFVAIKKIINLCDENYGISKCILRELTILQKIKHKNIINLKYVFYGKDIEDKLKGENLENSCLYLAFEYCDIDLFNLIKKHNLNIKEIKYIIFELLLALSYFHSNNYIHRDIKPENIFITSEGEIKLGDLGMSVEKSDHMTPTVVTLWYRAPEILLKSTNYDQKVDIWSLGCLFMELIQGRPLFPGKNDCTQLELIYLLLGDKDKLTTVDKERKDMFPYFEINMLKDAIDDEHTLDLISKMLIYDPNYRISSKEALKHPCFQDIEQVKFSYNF
Sequence of L-lactate dehydrogenase (Plasmodium falciparum (isolate CDC / Honduras)) (Q27743 whole entry, looked up): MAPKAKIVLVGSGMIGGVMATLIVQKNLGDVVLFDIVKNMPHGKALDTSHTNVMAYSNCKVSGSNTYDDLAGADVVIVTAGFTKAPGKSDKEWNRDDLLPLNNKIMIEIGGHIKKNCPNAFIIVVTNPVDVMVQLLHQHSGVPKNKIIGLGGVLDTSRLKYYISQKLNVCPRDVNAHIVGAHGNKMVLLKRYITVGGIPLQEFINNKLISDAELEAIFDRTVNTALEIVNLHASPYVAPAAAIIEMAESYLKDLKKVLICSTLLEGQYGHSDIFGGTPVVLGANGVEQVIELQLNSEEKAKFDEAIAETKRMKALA

Row | Compound | growth inhibition [1] | inhibition [2] | inhibition [3] [%] | growth inhibition [4] | outcome [5] | outcome [6] | outcome [7] | outcome [8]
1 | Cc1ccc(C(=O)Cn2nc(-c3ccc(C)c(S(=O)(=O)N4CCCC4)c3)ccc2=O)cc1 | 70% (active) | -1% | -3 | 94% (active) | inactive | inactive | inactive | inactive
2 | COCCNCc1cccc(-c2cccc(CNC3CCN(Cc4ccccc4)CC3)c2)c1 | 99% (active) | 28% | -4 | 101% (active) | inactive | inactive | inactive | inactive
3 | Nc1nccc2ccc(-c3cccc(O)c3)cc12 | 71% (active) | 43% | 7 | 95% (active) | inactive | inactive | inactive | inactive
4 | Cc1nc(-c2cccc(C(=O)Nc3cnc4ccccc4c3)c2)no1 | 12% | 15% | -10 | 85% (active) | inactive | inactive | inactive | inactive
5 | Cc1cccc(C)c1N1CCN(C2CCC(NC(=O)/C=C/c3ccccc3)CC2)CC1 (stereo not given) | 34% | 38% | -2 | 83% (active) | inactive | inactive | inactive | inactive
6 | COc1cc2nc(N3CCN(C(=O)c4cccc(I)c4)CC3)nc(N)c2cc1OC | 26% | 11% | 2 | 88% (active) | inactive | inactive | inactive | inactive
7 | Cc1cccc2[nH]c(-c3ccc(-c4ccc(CN5CCC(CCN6CCCCC6)CC5)cc4)cc3)nc12 | 100% (active) | 99% (active) | 6 | 100% (active) | inactive | inactive | inactive | inactive
8 | Fc1ccc2nc(-c3ccc(-c4ccc(CN5CCC(CCN6CCCCC6)CC5)cc4)s3)[nH]c2c1 | 101% (active) | 96% (active) | 3 | 101% (active) | inactive | inactive | inactive | inactive
9 | Cc1ccc(C(=O)c2oc3ccc4c(C)cc(=O)oc4c3c2C)cc1 | 48% | -8% | 1 | 86% (active) | inactive | inactive | inactive | inactive
10 | Cc1[nH]c(C)c([N+](=O)[O-])c(=O)c1-c1ccc(Oc2ccccc2)cc1 | 97% (active) | 11% | 3 | 98% (active) | inactive | inactive | inactive | inactive
11 | CC(C)C[C@@H](/C=N/NC(N)=O)NC(=O)[C@H](CC(C)C)NC(=O)[C@H](CC(C)C)NC(=O)OCc1ccccc1 | 99% (active) | 41% | -1 | 100% (active) | inactive | inactive | inactive | inactive
12 | Nc1cccc(CNCc2cccc(-c3ccc(-c4nc5ccccc5[nH]4)s3)c2)c1 | 90% (active) | 8% | -1 | 101% (active) | inactive | inactive | inactive | inactive
13 | O=[N+]([O-])c1cccc(-c2nc(-c3ccc(Br)cc3)[nH]c2-c2ccc(Br)cc2)c1 | 44% | 6% | 2 | 99% (active) | inactive | inactive | inactive | inactive
14 | CC1CCN(C(=O)[C@H](Cc2c[nH]c3ccccc23)NS(=O)(=O)c2ccc(Cl)cc2)CC1 | 99% (active) | -6% | 0 | 100% (active) | inactive | inactive | inactive | inactive
15 | N#Cc1c(N)nc(SCC(=O)Nc2cc(C(F)(F)F)ccc2Cl)c(C#N)c1-c1cccs1 | 96% (active) | 23% | -4 | 90% (active) | inactive | inactive | inactive | inactive
16 | CCC(=O)OC(CCN(CC)CC)(c1ccccc1)c1ccccc1 | 6% | 30% | 4 | 98% (active) | inactive | inactive | inactive | inactive
17 | CC1CCN(c2nc(C(=O)Nc3cccc4c3CCCC4)c(C(C)C)s2)CC1 | 49% | 14% | 3 | 96% (active) | inactive | inactive | inactive | inactive
18 | COCCC[C@H]1C(=O)O[C@H]2CCC[C@@H]21 | 85% (active) | -9% | -4 | 93% (active) | inactive | inactive | inactive | inactive
19 | Nc1ccc2c(N)c3ccccc3nc2c1 | 74% (active) | 20% | -2 | 93% (active) | inactive | inactive | inactive | inactive
20 | COc1ccc(C(=O)O)cc1OCc1ccccc1 | -3% | -3% | 3 | 99% (active) | inactive | inactive | inactive | inactive

Row | Compound | growth inhibition [1] | inhibition [2] | inhibition [3] [%] | growth inhibition [4] | outcome [5] | outcome [6] | outcome [7] | outcome [8]
21 | O=C(Nc1ccc(Cl)cc1)Nc1ccc(-c2csc(-c3nc4ccccc4[nH]3)c2)cc1 | 40% | 59% (active) | -4 | 90% (active) | inactive | inactive | inactive | inactive
22 | Cc1ccc(NC(=O)c2ccc(CN3CCCN(CCC(C)C)CC3)cc2)cc1C | 17% | 25% | 3 | 92% (active) | inactive | inactive | inactive | inactive
23 | CC(=O)Nc1ccc(CN(Cc2ccc(C)cc2)Cc2cccc(Oc3ccccc3)c2)cc1 | 87% (active) | 34% | 1 | 84% (active) | inactive | inactive | inactive | inactive
24 | CNC(=O)C1Cc2c([nH]c3cc(Br)ccc23)C2(CCN(CCc3ccccc3)CC2)N1 (stereo not given) | 31% | 10% | -8 | 101% (active) | inactive | inactive | inactive | inactive
25 | COc1ccc(O)c(C(=O)c2cc(C#N)c(=O)n(-c3ccc(Oc4ccccc4)cc3)c2)c1 | 20% | 22% | 5 | 97% (active) | inactive | inactive | inactive | inactive
26 | Cc1cc(C)c2nc(N3CCC(C(=O)NCCCN4CCC(N5CCCCC5)CC4)CC3)sc2c1 | 34% | 99% (active) | -5 | 99% (active) | inactive | inactive | inactive | inactive
27 | O=C(Nc1ccc(F)c(Cl)c1)NC1CCN(c2ccnc3cc(Cl)ccc23)C1 (stereo not given) | 74% (active) | 37% | -3 | 101% (active) | inactive | inactive | inactive | inactive
28 | CCOC(=O)c1cc(=O)c2ccc(OCC#N)cc2o1 | 86% (active) | 2% | -6 | 88% (active) | inactive | inactive | inactive | inactive
29 | COc1cc(CCN=C(N)/C=C/c2ccc(Cl)cc2)ccc1Cl | 16% | 68% (active) | 3 | 100% (active) | inactive | inactive | inactive | inactive
30 | O=C(/C=C/c1ccc(C(F)(F)F)cc1)NCCCCCN1CCCN(C(=O)Nc2ccc(Cl)cc2)CC1 | -1% | 28% | -1 | 99% (active) | inactive | inactive | inactive | inactive
31 | Cc1cccc2[nH]c(-c3cccc(-c4ccc(NC(=O)Nc5ccc(F)c(F)c5F)cc4)c3)nc12 | 100% (active) | 61% (active) | -4 | 101% (active) | inactive | inactive | inactive | inactive
32 | CCCCCCN1CCC(NCc2ccc(CN(C)C)cc2)CC1 | 26% | 18% | 1 | 92% (active) | inactive | inactive | inactive | inactive
33 | Nc1nc2ccc(CN(C=O)c3ccc(C(=O)N[C@@H](CCC(=O)O)C(=O)O)cc3)cc2c(=O)[nH]1 | 94% (active) | -5% | 2 | 93% (active) | inactive | inactive | inactive | inactive
34 | Cc1cc(OCCCN2CCCCC2)ccc1NC(=O)COc1ccc(Cl)cc1C(=O)c1cc(C#N)cc(C(F)(F)F)c1 | 7% | 23% | -5 | 87% (active) | inactive | inactive | inactive | inactive
35 | Cc1cc(-c2ccc(CNC3Cc4ccccc4C3)cc2)ccc1S(=O)(=O)NCCN1CCCC1 | 73% (active) | 99% (active) | 0 | 101% (active) | inactive | inactive | inactive | inactive
36 | CCc1nc2nc(C)cc(Nc3ccc4c(c3)OCCO4)n2n1 | 55% (active) | 8% | -1 | 88% (active) | inactive | inactive | inactive | inactive
37 | O=C(Nc1ccc(F)cc1)NC1CCN(CCCCCNC(=O)[C@@H]2C[C@H]2c2ccc(Cl)c(Cl)c2)CC1 | 20% | 46% | -2 | 101% (active) | inactive | inactive | inactive | inactive
38 | O=C(Nc1ccccc1)NC1CCN(CCC2(c3ccc(Cl)c(Cl)c3)COCN(C(=O)c3ccccc3)C2)C1 (stereo not given) | 81% (active) | 23% | 3 | 92% (active) | inactive | inactive | inactive | inactive
39 | CC(=O)c1ccc(N2C(=O)C3C(Cc4ccc(OC(C)(C)C)cc4)NC4(C(=O)N(Cc5ccc(C(C)(C)C)cc5)c5ccccc54)C3C2=O)cc1 (stereo not given) | 81% (active) | 13% | 4 | 86% (active) | inactive | inactive | inactive | inactive
40 | CCN(CC)CCN1C(=O)c2oc3ccc(Cl)cc3c(=O)c2C1c1ccc(SC)cc1 (stereo not given) | 6% | -5% | -6 | 98% (active) | inactive | inactive | inactive | inactive
